{
  "source": "PubChem BioAssay AID1719",
  "about": "(National Center for Advancing Translational Sciences (NCATS), 2009)",
  "note": "The list shows a part of the results. Results filed as inconclusive are left out. The source made the active and inactive calls.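 The calls were made as follows: active = compounds whose electron micrographs showed tau fibrils broken into shorter filaments or fragments, graded high on fibril breakup; inconclusive = micrographs gave an unclear fibril picture; inactive = the rest.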",
  "data": [
    {"target": "Microtubule-associated protein tau (Homo sapiens) (UniProt P10636)", "sequence (P10636 561-689 P618L limits assumed)": "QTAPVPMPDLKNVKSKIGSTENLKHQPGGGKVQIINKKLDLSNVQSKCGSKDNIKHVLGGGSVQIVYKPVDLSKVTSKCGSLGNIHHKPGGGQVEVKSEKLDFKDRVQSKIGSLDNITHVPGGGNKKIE", "test": "Transmission Electron Microscopy Assay for Inhibitors of Tau Fibrillization", "details": "recombinant tau K18 P301L (four-repeat tau fragment) fibrillization, TEM grading; active compounds read high", "description": "NIH Molecular Libraries Probe Production Network [MLPCN] NIH Chemical Genomics Center [NCGC] MLPCN Grant: X01 MH083262-01 Assay Provider: Carlo Ballatore, University of Pennsylvania NCGC Assay Overview: The microtubule-associated protein tau is an abundant protein in the axons of neurons that stabilizes microtubules. With its ability to modulate microtubule dynamics, tau contributes directly or indirectly, to key structural and regulatory cellular functions. Particularly important is the influence tau exerts on axonal transport, which allows signaling molecules, trophic factors and other essential cellular constituents to travel along the axons. Under pathological conditions, tau becomes sequestered into insoluble aggregates called neurofibrillary tangles. This phenomenon is believed to have pathological consequences by promoting axonal transport deficits that ultimately lead to synaptic dysfunction and neuronal loss. The ability of compounds to block tau fibrillization was visualized using transmission electron microscopy (TEM). Samples from the tau ThT confirmation assay treated with 100 uM compound (AID 1558) were centrifuged and imaged using TEM. […]", "values": [
      {"smiles": "CCN(CC)c1ccc2oc(=O)c(C)nc2c1", "fibril grade (0 = clumped fibrils, 4 = only tiny pieces)": "4 (active)"}
    ]}
  ]
}
